# Only some compounds are listed: those with a hit (about 10% of all), similar ones and a draw of the others.
# GPT2 inhibitor: inhibitors of human GPT2 alanine aminotransferase; Q8TD30; Recombinant GPT2, coupled pyruvate oxidase/HRP Amplex Red fluorescence; Potency, µM (series often up to 57.7 µM), for the others: at the highest dose activity change, negative = inhibition, usual class: inhibitors; 100,000 compounds, 0.25% hits; AID 1671188; note: nearly all actives have a fitted effect of over 60% in size
# Target sequence (Q8TD30 whole entry, looked up): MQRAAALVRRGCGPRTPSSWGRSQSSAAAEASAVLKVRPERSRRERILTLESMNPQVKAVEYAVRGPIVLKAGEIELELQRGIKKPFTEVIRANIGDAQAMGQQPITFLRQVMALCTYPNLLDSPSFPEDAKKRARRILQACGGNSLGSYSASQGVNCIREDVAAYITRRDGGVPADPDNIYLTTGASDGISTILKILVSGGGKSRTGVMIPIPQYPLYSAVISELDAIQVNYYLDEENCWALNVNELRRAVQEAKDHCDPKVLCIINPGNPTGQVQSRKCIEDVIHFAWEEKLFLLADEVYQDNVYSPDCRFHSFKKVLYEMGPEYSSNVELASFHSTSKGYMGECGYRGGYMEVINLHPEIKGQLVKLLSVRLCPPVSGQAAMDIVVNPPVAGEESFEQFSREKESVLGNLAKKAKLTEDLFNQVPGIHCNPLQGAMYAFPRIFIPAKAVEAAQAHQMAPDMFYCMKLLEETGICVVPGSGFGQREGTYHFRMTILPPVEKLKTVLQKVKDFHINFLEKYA
#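 Fluorescence read-out: pyruvate from GPT2 turnover coupled to pyruvate oxidase, HRP and Amplex Red (0.2mM ThPP, 0.2U/mL PO and HRP, 50uM Amplex final). Substrates 250uM a-KG, 2mM L-alanine; enzyme 10ng/uL; 30 min RT.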
# NPR1 antag: blocks ANP-stimulated signaling of human Npr1 receptor; P16066; HEK293 hNpr1 GloSensor cGMP, ANP-stimulated luminescence; Potency, µM (top dose mostly 46.3 µM), for the others: top-dose activity change, negative = inhibition, hits mostly inhibitors; 76,000 compounds, 1.6% hits; AID 1347048; calls by dose curve; note: nearly all actives have a fitted effect of over 60% in size
#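 Compound pre-incubated 30 min at room temperature on GloSensor-loaded HEK293 cells stably carrying hNpr1 and the pGS-40F cGMP biosensor. Stimulation uses hNppA at 0.1 nM final; luminescence is taken at baseline and 20 min post-agonist.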
# Luciferase inh: inhibitors of firefly (Photinus pyralis) luciferase; purified P. pyralis luciferase, luminescence, biochemical; Potency, µM (titrated, usually from 115 µM), actives largely listed as inhibitors; 76,000 compounds, 2.5% hits; note: nearly all actives have a fitted effect of over 65% in size
#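 Luminescence read by CCD imaging after purified firefly luciferase (10nM final) was added to substrate buffer holding 10uM D-luciferin and 10uM ATP, pH 7.5, pre-dosed with compound.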
# HEK cytotox: HEK 293 cell cytotoxicity. HEK 293 viability, ATP luminescence (CellTiter-Glo), 48-72 h. Potency, µM (top dose mostly 115 µM), for inactives: at the highest dose activity change, negative = cytotoxicity, hits mostly inhibitors. 94,000 compounds, 6.6% hits; note: nearly all actives have a fitted effect of over 60% in size
#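 Cytotoxicity was scored by loss of ATP-coupled luminescence (CellTiter-Glo) in HEK 293 cells. Compound treatment ran 48 or 72 hr at 37 degree Celsius, 5% CO2, 95% humidity.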
# NIH3T3 tox: NIH 3T3 cell cytotoxicity. Potency, µM (series often up to 96.7 µM), inactives show at the highest dose activity change, negative = cytotoxicity, actives largely listed as inhibitors. NIH 3T3 viability, CellTiter-Glo ATP luminescence, 48-72 h. AID 1345082. 94,000 compounds, 4.3% hits; note: nearly all actives have a fitted effect of over 55% in size
#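 Cells were seeded at 400 per well, treated with pin-transferred compound, and kept 48 or 72 hr at 37 °C before CellTiter-Glo addition and luminescence imaging of cellular ATP.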
# * = called active by the depositor; i = inactive; ? = inconclusive; · = no result shown; ! = a repeat was not active; [ ] = another dose, or the depositor's remark. Unless noted, calls come from the whole dose curve; as a rule, active = well fitted curve in the direction sought with a large enough effect; inconclusive = small, poorly fitted or top-dose-only effect, or another doubt; inactive = no such curve, though single readings can be large; an effect the other way counts as inactive or inconclusive. % is set by controls: 0 for no effect and ±100 for the full control effect; potency is the fitted concentration of half-maximal effect.
SMILES,GPT2 inhibitor,NPR1 antag,Luciferase inh,HEK cytotox,NIH3T3 tox
Cc1ccc(NC(=O)c2cc(-c3ccc(Cl)cc3Cl)c3nncn3n2)cc1,0.7%,·,·,0.2%,-18.6%
O=C(c1ccccc1)N1CCC2(C1)C(=NC1CCCCC1)NC(=O)N2c1cc(F)cc(F)c1 (configuration not stated),i,·,·,-2.1%,-20.3%
c1ccc(CCN2CCNc3cc(NCc4cccnc4)ncc3C2)cc1,i,4.1%[70.6 µM],i,50.1µM*,50.1µM*
O=C(c1cccs1)N1CCCn2cc(-c3ccccc3F)nc21,-3.6%,-3.7%,22.4µM*,?,-5.8%
Cc1noc2c(-c3cccnc3NCCN3CCOCC3)cc(-c3ccccc3)nc12,1.3%[88.5 µM],0.0%[70.6 µM],i,?,?
O=C(NC1CC1)c1ccc2nnc(-c3cc[nH]c3)n2c1,i,·,·,i,-12.0%[138 µM]
O=C(C[C@@H]1CCNC[C@@H]1Cc1cc(-c2ccc(F)cc2)on1)Nc1ccccc1,-4.7%[88.5 µM],-14.0%[70.6 µM],i,39.8µM*,35.5µM*
Cc1cccc(-c2cccc(CN3CCC(NC(=O)C4CCCC4)CC3)c2)c1,i,·,·,i,-9.2%
Cn1ccnc1CN1C(=O)CO[C@H](c2ccc(NC(=O)c3ccc(C(F)(F)F)cc3)cc2)[C@H]1CO,?,13.6%,35.5µM*,-25.7%,-25.2%
CN1CCC(N[C@H]2C[C@@H](Cc3cc(C(C)(C)C)on3)C2(C)C)CC1,-8.2%[88.5 µM],1.6%[70.6 µM],i,28.2µM*,50.1µM*
CN1CCCC2(C1)CN(Cc1cccnc1)c1ccc(C(=O)NCc3cccs3)cc12 (configuration not stated),3.5%[88.5 µM],6.1%[70.6 µM],i,?,?
CC(C(=O)N1CCn2nc(Cc3ccccc3)cc2C1)c1ccc(O)cc1 (configuration not stated),i[11.5 µM],-3.5%,i,?,?
CCCCCNC(=O)CCN(CC)C(=O)c1cc(C)oc1C,?,-15.0%,i,?,?
CCNC(=O)Nc1ccc2c(c1)CN(Cc1cccc(OC)c1)C(=O)C(CC)O2 (configuration not stated),i,-17.0%,i,?,-15.2%
Cc1noc(C)c1C(=O)N1CCC(N2C(=O)c3c(c(C)nn3-c3ccccc3)C2C(C)C)C1 (configuration not stated),·,·,·,-22.7%,-29.3%
Cc1ccc([S+](=O)([O-])c2nnn3c2nc(N2CCC(F)CC2)c2ccccc23)cc1C,-48.2%,·,·,-21.8%,-36.0%
O=C(C1CCCCC1)N1CC[C@](O)(c2ccccc2)[C@H](N2CCCC2)C1,-25.9%,-6.4%,i,?,?
CNC(=O)[C@H]1C[C@]2(CCCCN(C)C2=O)N(C(=O)c2ccco2)[C@H]1c1ccco1,·,·,·,-3.2%,?
CN1CC2(CCCN(CC3CC3)C2)c2cc(C(=O)NCCc3ccccn3)ccc21 (configuration not stated),i,-14.0%[70.6 µM],i,?,-20.1%[138 µM]
O=C(NCC1CN(C(=O)Cc2ccccc2)CC12CN(c1ccccc1)C2)C1CC1 (configuration not stated),i,-3.7%[70.6 µM],i,-6.5%[172 µM],?
O=c1[nH]sc2cc(Cl)ccc12,14.1µM*,·,·,·,·
CC1=C[C@@H](CN2CCN(c3cnccn3)CC2)[C@H](C(C)C)C[C@H]1Cc1nnc(-c2ccccc2)o1,i,-30.2%,i,25.1µM*,?
CC1(c2cccnc2)N(CC2CC2)C(=O)OC12CCN(C(=O)c1ccc(Oc3ccccc3)cc1)CC2 (configuration not stated),4.9%,-13.1%,i,?,?
N#Cc1ccc(CN2CCCC(c3nc(-c4cnccn4)no3)CCNC(=O)CC2)cc1 (configuration not stated),i,0.0%,i,-6.5%,-17.8%
O[C@@H]1CN(Cc2ccc(-n3cccn3)cc2)CC[C@H]1c1ccc(F)cc1,i,?,i,39.8µM*,-28.6%
SMILES,GPT2 inhibitor,NPR1 antag,Luciferase inh,HEK cytotox,NIH3T3 tox
CCC1Oc2ccc(NC(=O)Nc3cccc(OC)c3)cc2CN(Cc2ccc3c(c2)OCO3)C1=O (configuration not stated),i,0.7%,i,31.6µM*,?
Cc1cc(C(=O)N(CCC(=O)NCCC(C)C)CCC(C)C)c(C)o1,-2.9%,-15.9%,i,31.6µM*,?
COCCNC(=O)C1CCCN1Cc1cccc(-c2ccc(C)c(Cl)c2)c1 (configuration not stated),·,·,·,39.8µM*,35.5µM*
COc1ccccc1-c1cc(C(=O)NCc2cccc(C(F)(F)F)c2)nn2cnnc12,-6.9%,·,·,39.8µM*,?
COc1ccc(-c2cc(N3CCC(NC(=O)c4cccc(C#N)c4)C3)n[nH]2)cc1 (configuration not stated),?,-10.5%,i,35.5µM*,?
Cc1ccccc1CCN1CCCC(CN(C)C(=O)c2cc3ccccc3[nH]2)C1 (configuration not stated),4.8%,?,i,22.4µM*,?
CC1=C[C@@H](CNCc2ccc(F)cc2)[C@H](C(C)C)C[C@H]1Cc1nnc(C)o1,2.4%[88.5 µM],-12.7%[70.6 µM],i,?,?
O=C(c1nnc(COc2cc(F)cc(F)c2)n1-c1ccccc1)N1CCC[C@@H]1c1cccc(F)c1,2.2%,-1.7%,i,?,39.8µM*
COc1cccc(C(=O)Nc2cc(-c3ccncc3)nn2-c2ccccc2)c1,2.8%,·,·,?,?
COc1ccc(C(=O)N2CCC(=O)N(C)C[C@H]3COc4cc(OC)ccc4[C@H]32)cc1,·,·,·,-17.4%,?
CCOc1ccc2c(n1)CCN(C(=O)C1(c3ccccc3)CC1)C2,-4.3%,-1.8%,i,-25.4%,-24.5%
COc1ccc(C(=O)NCCn2ccn3nc(-c4cc(C)ccc4C)cc3c2=O)cc1OC,i,-19.3%,i,?,?
CNC(=O)c1cc(C)nc2onc(C3CCCN(C(=O)c4ccccc4C)C3)c12 (configuration not stated),·,·,·,0.1%,-8.0%
Cc1nn(-c2ccccc2)c2c1C(C(C)C)N(C1CCN(C(=O)c3ccc(F)cc3)CC1)C2=O (configuration not stated),·,·,·,35.5µM*,?
COC1CCOC2(CCN(C(=O)Cc3cccc(F)c3)CC2)C1 (configuration not stated),i,0.0%,i,-6.6%,-9.9%
CCc1nc2c(c(-c3ccc(Cl)cc3)n1)CCN(Cc1ccc(C#N)cc1)CC2,-10.4%,7.0%,i,39.8µM*,?
Cc1ccc(-c2cccc(CN3CCCC3C(=O)N3CCN(c4ncccn4)CC3)c2)cc1Cl (configuration not stated),·,·,·,14.1µM*,?
O=c1n(-c2ccc(C(F)(F)F)cc2)nc2n1CCN(Cc1cccnc1)C2,-14.8%,·,·,?,?
COc1ccc(C(=O)N2CCCC(n3cc(-c4nc(-c5ccccc5)no4)nn3)C2)cc1F (configuration not stated),i,?,?,20µM*,?
O=C(CCC1CCN(C(=O)[C@H]2C[C@@H]3C=C[C@H]2C3)CC1)N1CCC(Cc2ccccc2)CC1,?,?,i,44.7µM*,?
Cn1c2c(c3ccccc31)CN(C(=O)Nc1cccc(Br)c1)CC2,-25.1%,-9.2%,?,?,31.6µM*
